Rows were chosen to be rich in hits. Some 6.6% of all compounds tested hit in one or more screens of this group.
HT1080 IDH1KD tx = HT-1080 IDH1 knockdown cell toxicity (counter line); HT-1080 IDH1 knockdown viability, ATP luminescence, 48 h; Potency, µM (series often up to 46.1 µM), for inactives: at the highest dose activity, negative = toxicity, actives largely listed as cytotoxic; actives 2% (n = 360,000);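 note: 0% = DMSO wells and -100% = cell-free medium wells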
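After a 2 h attachment period, IDH1KD HT-1080 cells took pin-transferred compound for 48 h at 37 °C; ATP-based luminescence after 10 min room-temperature reagent incubation reported viability.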
KB-V1 MDR tox = KB-V1 MDR subline cytotoxicity; KB-V1 MDR cells viability, CellTiter-Glo, 72 h; Potency, µM (highest dose often 46.1 µM), usual class: cytotoxic; actives 3.4% (n = 400,000); note: % is set by controls: 0 for no effect and ±100 for the full control effect; nearly all actives have a fitted effect of over 60% in size
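Luminescent ATP read-out (CellTiter-Glo, 10 min) measures survival of drug-selected KB-V1 MDR cells after 72 h, 37 degrees C compound exposure. Medium: phenol-red-free DMEM, 10% FBS. Values from fitted concentration-response curves.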
TGFb inhibitor = blocks TGF-b signaling. HepG2 CAGA-GFP TGF-b/SMAD3 reporter, GFP fluorescence, 18 h; TGF-beta stimulated, 500 pg/mL final. actives 1.2% (n = 410,000). Potency, µM (series often up to 46.1 µM), inactives show top-dose activity, negative = inhibition, usual class: inhibitors. AID 588855; note: % is set by controls: 0 for no effect and ±100 for the full control effect; nearly all actives have a fitted effect of over 65% in size
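HEPG2 CAGA-GFP reporter cells (1000/well, DMEM with 1% FBS) received compounds, then recombinant TGF-beta at 500 pg/mL final for 18 hours at 37 degrees C. Per-cell GFP summed per well was normalised to unstimulated and stimulated DMSO controls before curve fitting.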
KB-3-1 cytotox = kills parental KB-3-1 adenocarcinoma cells. Potency, µM (titrated, usually from 46.1 µM), actives largely listed as cytotoxic. AID 1347075. actives 1.4% (n = 400,000). KB-3-1 viability, CellTiter-Glo ATP luminescence, 72 h; note: % is set by controls: 0 for no effect and ±100 for the full control effect; nearly all actives have a fitted effect of over 60% in size
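KB-3-1 cells, DMEM (no phenol red) + 10% FBS; compound by pin transfer, 72 h, 37 °C. Readout: CellTiter-Glo luminescence after 10 min. Data normalized, curve-fitted.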
HT1080-NT tox = kills 2HG-producing HT-1080-NT fibrosarcoma cells | HT-1080-NT fibrosarcoma viability, CellTiter-Glo ATP luminescence, 48 h | Potency, µM (top dose mostly 46.1 µM), for inactives: top-dose activity, negative = less viability, actives largely listed as cytotoxic | actives 1.6% (n = 360,000);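 note: NT is the 2HG producing partner of a matched IDH1 knockdown line; 0% = DMSO-treated cells and -100% = media-only wells without cells; nearly all actives have a fitted effect of over 55% in size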
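750 cells/well, RPMI + 5% FBS; 2 h settle, compound pin-transfer, 48 h at 37 degrees C. CellTiter-Glo 10 min RT, luminescence. Normalized to DMSO and media-only wells.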
HepG2 viability = kills HepG2 cells in TGF-b inhibitor counter-screen; HepG2 CAGA-GFP viability, ATP luminescence, 18 h; Potency, µM (highest dose often 46.1 µM), for the others: at the top dose activity change, negative = cytotoxicity, hits mostly cytotoxic; actives 0.76% (n = 410,000)
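HepG2 CAGA-GFP cells (1000/well, DMEM with 1% FBS) received compound, then TGF-beta at 500 pg/mL final, and were incubated 18 hours at 37 degrees C. Viability was read by CellTiter-Glo luminescence. Media-only wells were set as complete cell-killing and DMSO as no toxicity.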
* hit, by the source's call; i = inactive; ? = inconclusive; · = no result given; [ ] = dose if it differs, or a comment. Calls come from the whole dose curve; as a rule, active = well fitted curve in the direction sought with a large enough effect; inconclusive = small, poorly fitted or top-dose-only effect, or another doubt; inactive = no such curve, though single readings can be large; an effect the other way counts as inactive or inconclusive. Potency is the fitted concentration of half-maximal effect.

SMILES	HT1080 IDH1KD tx	KB-V1 MDR tox	TGFb inhibitor	KB-3-1 cytotox	HT1080-NT tox	HepG2 viability
CCOC(=O)N1CCC(NC(=O)c2cc(S(=O)(=O)N3CCOCC3)ccc2F)CC1	-3%	i	-1%	i	18%	-2%
O=C(NCC1CCCO1)C(=O)NCC(c1ccco1)N1CCN(c2ccc(F)cc2)CC1 (stereo not given)	0%	8.2µM*	5%	i	0%	23%
Cc1ccc(/C=N/Nc2ncc(Cl)cc2Cl)s1	7.1µM*	?	?	?	6.3µM*	-31%
Cc1ccc(-n2c(=O)c3ccc(C(=O)NCc4ccccc4Cl)cc3n(Cc3cccc(F)c3)c2=O)cc1	·	i	7%	i	·	4%
CC1CCCC/C1=N/Nc1ccc([N+](=O)[O-])cc1[N+](=O)[O-] (stereo not given)	?	i	-4%	i	-15%	-18%
CC(SC1=NS(=O)(=O)c2ccccc21)C(=O)O (stereo not given)	·	i	14%	i	·	15%
CCOC(=O)c1c(NC(=O)c2ccc(Cl)cc2)csc1C	-2%	9.2µM*	8%	i	1%	0%
Cc1cccn2c(=O)c(C(=O)NCCc3ccc(S(N)(=O)=O)cc3)c(O)nc12	·	i	-9%	i	·	3%
COc1ccccc1NC(=O)C1=C(C)Nc2nnnn2C1c1ccc(C(F)(F)F)cc1 (stereo not given)	·	i	0%	i	·	-30%
O=C(CSc1ncccc1-c1nc2ccccc2[nH]1)Nc1ccc2c(c1)OCCO2	0%	9.2µM*	-2%	i	2%	-1%
COc1cc(CN(C(=O)Nc2cccc(Cl)c2)c2ccccn2)cc(OC)c1OC	·	i	-19%	i	·	2%
CC(C)Oc1ccc(CNC(=O)CC(c2ccccc2)c2cc(Cl)ccc2O)cc1 (stereo not given)	?	23µM*	?	i	?	16µM*
COc1ccccc1NCC(O)Cn1c2ccccc2c2ccccc21 (stereo not given)	?	i	13µM*	i	-29%	-115%
CCOC(=O)c1cccc(NS(=O)(=O)c2ccc(-c3cnc(C4CC4)o3)cc2)c1	·	?	?	?	·	-22%
O=C(NC1CC1)c1nc2c(nnn2Cc2ccccc2Cl)c(=O)[nH]1	3%[9.24 µM]	i	7%	i	-18%	-23%
COc1cc(-c2coc3c(C(=O)NC4CCCCC4)cccc23)ccc1O	21µM*	i	-5%	i	16µM*	-33%
COc1ccc(Br)cc1C(C[N+](=O)[O-])c1c(N)n(C)c(=O)n(C)c1=O (stereo not given)	?	?	10µM*	?	?	16µM*
CC(C)c1ccc(NC(=O)CCNS(=O)(=O)c2ccc3c(c2)oc(=O)n3C)cc1	·	?	?	i	·	3%
CC1CCN(C(=O)CNC(=O)c2ccc(Br)o2)CC1	-1%	i	6%	i	-1%	1%
CCc1ccc2oc(-c3cccc(NC(=O)C(C)(C)Oc4ccc(Br)cc4)c3)nc2c1	·	i	12%	i	·	-1%
CC(C(=O)NCC(=O)Nc1ccc(F)c(F)c1F)N1CCN(Cc2ccc(C#N)cc2)CC1 (stereo not given)	-2%	13µM*	-9%	i	5%	-10%
COC(=O)C1=C[C@@H](C(=O)OC)C2C3=C(C(=O)[C@@]2(C)NC(=O)c2ccccc2)[C@H](C)[C@@H]2C(=O)NC(=O)[C@@H]2[C@@H]3C1 (stereo not given in full)	·	·	-4%	·	·	-31%
COc1c(OC(C)=O)ccc(/C=C/c2ccc3cccc(OCc4ccccc4)c3n2)c1[N+](=O)[O-]	?	?	?	16µM*	?	-8%
Cc1ccc(S(=O)(=O)NCc2ccccc2)cc1C(=O)NCC(=O)Nc1c(C)cccc1C	-22%	i	-19%	i	-4%	-1%
CCCOc1ccccc1-c1nc(SCC(=O)c2ccccc2)n[nH]1	·	i	-12%	i	·	-14%
SMILES	HT1080 IDH1KD tx	KB-V1 MDR tox	TGFb inhibitor	KB-3-1 cytotox	HT1080-NT tox	HepG2 viability
CCCN(CCC)CC(O)Cn1cc(/C=C/C(=O)c2ccc(OC)cc2)c2ccccc21 (stereo not given)	·	·	·	·	·	-101%
CCN(C1CCCCC1)S(=O)(=O)CCNC(=O)c1ccc2c(c1)OCO2	1%	i	11%	i	1%	-2%
CC(=O)c1c(C)n(CC(=O)NCc2ccc3c(c2)OCO3)c2ccccc12	-24%	2.9µM*	-20%	16µM*	?	-11%
CC(C)Cc1cc(C(=O)Nc2ccc3c(c2)OCO3)no1	5.2µM*	i	5%	?	?	-22%
O=C(C1CCC1)N1CCc2cc(S(=O)(=O)Nc3ccc4c(c3)OCO4)ccc21	16µM*	?	-4%	?	-16%	-17%
COc1ccc(C2(CNC(=O)c3ccc(OC)c([N+](=O)[O-])c3)CCCCC2)cc1OC	22%	2.6µM*	5%	i	3%	-17%
Cc1ccc(C(c2nnnn2CCc2ccccc2)N2CCC(C)CC2)cc1 (stereo not given)	?	18µM*	?	?	-29%	-30%
COc1ccc(Cn2c(SCc3ccc(C(=O)NCc4cccs4)cc3)nc3cccnc32)cc1	·	?	-29%	i	·	-35%
CCN(C(=O)c1cc2c(=O)oc3ccccc3c2s1)c1ccc(C)c(C)c1	·	i	?	i	·	1%
CCOc1ccccc1CNC(=O)c1ccc2nc(N3CCC(C)CC3)sc2c1	·	i	-29%	i	·	-3%
CS(=O)(=O)N(CC(=O)Nc1cc(Cl)ccc1Cl)c1ccccc1	6%	16µM*	6%	i	6%	-25%
COc1ccccc1OC(C)C(=O)N1CCC(c2nc3ccccc3s2)CC1 (stereo not given)	·	?	?	15µM*	·	3%
CCN(C(=O)COC(=O)c1cccc2ccccc12)c1c(N)n(Cc2ccccc2)c(=O)[nH]c1=O	-4%	i	-17%	i	-6%	-9%
CCN(CCO)CC1CCCC2CCCCC21 (stereo not given)	10%	i	·	i	10%	·
O=C(c1cccc(C(F)(F)F)c1)N1CCC(O)(CS(=O)(=O)Cc2ccccc2)CC1	-7%	i	-4%	i	-1%	-34%
CCOC(=O)c1c(C)[nH]c(C(=O)COC(=O)c2oc3ccc(OC)cc3c2C)c1C	18%	10µM*	4%	16µM*	13%	4%

Compound activity: PubChem BioAssay, National Center for Advancing Translational Sciences (NCATS)
